# Assay results published in PubChem BioAssay.
# Active and inactive are the calls of the source. Unless noted, how the calls were made is not given here.
# What was measured:
# [1] = resazurin metabolic signal in HepG2 cells – cell-based, resazurin fluorescence, 24 h, PK04 Diversity Set, profiling panel (AID 1172); settings: HepG2 viability, higher = more signal
# [2] = budding yeast growth changes without added modifier – OD600, strain BY4716, 24 h, basal condition, primary screen (AID 1173); settings: S. cerevisiae BY4716 growth, OD600, 24 h; higher = more signal, called active from +8 up or from −8 down
# [3] = viability profiling in MM1S myeloma cells – cell-based, resazurin fluorescence, basal, 24 h, PK04 Diversity Set, profiling panel (AID 1174); settings: higher = more signal, called active from +8 up or from −8 down;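 further: MM1S multiple myeloma cell line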
# [4] = biological target: Dihydroorotate dehydrogenase (quinone), mitochondrial (Plasmodium falciparum (isolate 3D7)) (UniProt Q08210); test: inhibition of P. falciparum DHODH – biochemical, C-terminal His tag, absorbance 600 nm, primary screen (AID 1175); settings: PfDHODH enzyme, DCIP absorbance 600 nm; higher = more signal, called active from +8 up or from −8 down;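 further: recombinant parasite enzyme with a five histidine tag at its C terminus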
# [5] = inhibition of PAO1 biofilm formation – strain PAO1, LB-PBS medium, absorbance 600 nm, primary screen (AID 1176); settings: P. aeruginosa PAO1 growth/biofilm, A600, 12 h; higher = more signal
# [6] = growth modulation of vineyard yeast isolate – strain RM11-1a, OD600, basal, 24 h, primary screen (AID 1177);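 further: cultures grown under basal conditions with no added stressor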; settings: S. cerevisiae RM11-1a growth, OD600, 24 h; higher = more signal, called active from +8 up or from −8 down
# [7] = growth of efflux-deficient E. coli DRC39 – strain DRC39, OD650, 24 h, E. coli filamentation inducers, primary screen (AID 1178);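 further: growth measured as culture turbidity by optical density at 650 nm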; settings: E. coli DRC39 acrAB, higher = more signal, called active from +8 up or from −8 down
# [8] = growth of efflux-deficient E. coli DRC39 – strain DRC39, OD650, 48 h, E. coli filamentation inducers, primary screen (AID 1179);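 further: screen aims at cell division blockers that make cells filament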; settings: E. coli DRC39 delta-acrAB growth, higher = more signal, called active from +8 up or from −8 down
# [9] = viability profiling in RPMI8226 myeloma cells – cell-based, resazurin fluorescence, basal, 24 h, PK04 Diversity Set, profiling panel (AID 1180); settings: higher = more signal;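 further: RPMI8826 multiple myeloma cell line at 5000 cells per well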
# [10] = biological target: E3 ubiquitin-protein ligase XIAP (Homo sapiens) (UniProt P98170); test: small molecules binding XIAP protein – biophysical, small-molecule microarray, fluorescence 635 nm, primary screen (AID 1181); settings: higher = more signal;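 further: score merges 667 nm emission and signal to noise over triplicate slides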
# [11] = test system: XIP peptide (Xip251-270) binding; test: XIP fragment 251-270 binding compounds – biochemical, small-molecule microarray, fluorescence 635/667 nm, 0.1 µg/mL protein, primary screen (AID 1182); settings: fluorescent protein binding, 635 nm, higher = more signal, called active from +8 up or from −8 down
# XIP peptide (Xip251-270) = test: compounds binding XIP fragment 251-270 – biochemical, small-molecule microarray, fluorescence 635/667 nm, 0.5 µg/mL protein, primary screen (AID 1183); settings: fluorescence 635 nm, higher = more signal
# [12] = blood-stage malaria parasite viability loss – strain 3D7, DAPI fluorescence, 100 nL, primary screen (AID 1184);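 further: parasites grown inside human red blood cells in medium with human serum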; settings: P. falciparum 3D7 growth, 3 d, higher = more signal
# [13] = biological target: Homeobox protein Hox-A13 (Mus musculus) (UniProt Q62424); test: disruptors of Hoxa13 oligonucleotide interaction – biochemical, fluorescence polarization, labeled oligonucleotide, primary screen (AID 1185); settings: Hoxa13:DNA binding, 15 min, higher = more signal, called active from +8 up or from −8 down
# [14] = blockers of DNA damage checkpoint Chk1 activation – imaging, HeLa, hydroxyurea, phospho-Chk1 antibody, percent positive cells, primary screen (AID 1186); settings: hydroxyurea-induced phospho-Chk1 immunofluorescence imaging, higher = more signal
# [15] = blockers of DNA damage checkpoint Chk1 activation – imaging, HeLa, hydroxyurea, phospho-Chk1 nuclear intensity, primary screen (AID 1187); settings: hydroxyurea-induced phospho-Chk1 immunofluorescence imaging, higher = more signal
# Sequence of Dihydroorotate dehydrogenase (quinone), mitochondrial (Plasmodium falciparum (isolate 3D7)) (Q08210 whole entry, looked up): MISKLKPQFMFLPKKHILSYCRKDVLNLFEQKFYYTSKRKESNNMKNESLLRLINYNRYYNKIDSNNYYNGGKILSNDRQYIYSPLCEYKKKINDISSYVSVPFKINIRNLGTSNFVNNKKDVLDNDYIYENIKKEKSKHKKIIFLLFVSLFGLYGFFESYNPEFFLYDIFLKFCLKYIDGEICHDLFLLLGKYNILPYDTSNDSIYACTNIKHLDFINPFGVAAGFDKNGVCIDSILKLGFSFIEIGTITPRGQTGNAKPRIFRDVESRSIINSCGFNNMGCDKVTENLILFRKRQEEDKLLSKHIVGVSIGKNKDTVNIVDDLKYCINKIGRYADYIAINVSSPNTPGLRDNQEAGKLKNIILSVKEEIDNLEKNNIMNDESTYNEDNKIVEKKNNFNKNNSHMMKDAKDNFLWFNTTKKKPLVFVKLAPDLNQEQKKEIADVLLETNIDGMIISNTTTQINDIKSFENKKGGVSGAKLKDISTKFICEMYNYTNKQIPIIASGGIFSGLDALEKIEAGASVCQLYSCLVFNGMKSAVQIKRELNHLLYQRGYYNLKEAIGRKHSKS
# Sequence of Homeobox protein Hox-A13 (Mus musculus) (Q62424 whole entry, looked up): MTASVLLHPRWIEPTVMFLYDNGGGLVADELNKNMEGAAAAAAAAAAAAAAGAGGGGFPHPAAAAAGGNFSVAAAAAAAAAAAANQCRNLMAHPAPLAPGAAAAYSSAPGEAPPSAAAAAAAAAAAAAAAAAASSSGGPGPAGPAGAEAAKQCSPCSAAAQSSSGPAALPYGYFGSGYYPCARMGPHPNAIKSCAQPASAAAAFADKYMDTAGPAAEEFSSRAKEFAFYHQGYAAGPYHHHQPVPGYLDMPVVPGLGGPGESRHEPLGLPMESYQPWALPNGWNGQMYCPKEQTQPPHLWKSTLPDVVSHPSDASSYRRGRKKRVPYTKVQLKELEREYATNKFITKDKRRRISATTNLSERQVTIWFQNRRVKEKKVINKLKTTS
# Sequence of E3 ubiquitin-protein ligase XIAP (Homo sapiens) (P98170 whole entry, looked up, the tested form may be a part): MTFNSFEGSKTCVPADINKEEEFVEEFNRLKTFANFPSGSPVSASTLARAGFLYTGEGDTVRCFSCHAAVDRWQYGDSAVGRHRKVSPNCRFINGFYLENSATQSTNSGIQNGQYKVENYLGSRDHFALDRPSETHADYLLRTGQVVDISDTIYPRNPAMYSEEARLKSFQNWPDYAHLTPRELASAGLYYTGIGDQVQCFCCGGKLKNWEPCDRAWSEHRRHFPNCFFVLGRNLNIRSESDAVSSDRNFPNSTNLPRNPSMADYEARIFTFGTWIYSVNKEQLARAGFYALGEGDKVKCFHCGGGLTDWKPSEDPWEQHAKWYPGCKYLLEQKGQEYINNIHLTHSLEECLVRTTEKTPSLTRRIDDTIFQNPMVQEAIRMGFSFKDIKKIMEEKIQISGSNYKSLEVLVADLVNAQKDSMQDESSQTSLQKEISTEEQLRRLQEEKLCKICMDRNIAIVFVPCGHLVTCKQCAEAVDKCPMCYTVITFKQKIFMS
Compound,z-score [1],z-score [2],z-score [3],composite z-score [4],z-score [5],z-score [6],z-score [7],z-score [8],z-score [9],composite z-score [10],composite z-score [11],composite z-score (XIP peptide (Xip251-270)),z-score [12],z-score [13],z-score [14],z-score [15]
CN1C(=O)C2C(C1=O)C1C=C(CCCO)C2C(c2ccc(CN3CCCC3)cc2)N1C (centres undefined),-1.03,1.04 (inactive),-1.78 (inactive),-3.89 (inactive),-1.02 (inactive),0.626 (inactive),-0.815 (inactive),-0.296 (inactive),-0.802,0.182,0.413 (inactive),-0.598,-1.27,-7.16 (inactive),-0.0348 (inactive),0.185 (inactive)
CC(C)N1CC=CC23O[C@@H]4C=CCCOC(=O)C4[C@H]2C(=O)N(CCCCCCO)[C@@H]3C1=O (some centres undefined),0.973,0.948 (inactive),0.98 (inactive),-0.0439 (inactive),0.109 (inactive),0.638 (inactive),0.66 (inactive),0.541 (inactive),0.937,0.694,-0.543 (inactive),0.645,0.0012,-2.29 (inactive),-0.478 (inactive),-0.286 (inactive)
CC(C)=C1C(=O)C(c2ccccc2)=C2CN3C(=O)N(CCc4ccccc4)C(=O)[C@]3(Cc3ccc(F)cc3)[C@H]21,-1.22,0.255 (inactive),-1.53 (inactive),-0.0278 (inactive),1.4 (inactive),0.223 (inactive),-0.933 (inactive),-0.853 (inactive),-0.942,-0.02,-0.391 (inactive),-0.27,-0.418,-2.1 (inactive),0.0852 (inactive),0.314 (inactive)
COc1ccc([Si](C)(C)[C@H]2[C@H](CC(=O)N3CCC[C@H]3CO)O[C@@]3(C(=O)N(Cc4cccc(N5C(=O)COc6ccccc65)c4)c4ccccc43)[C@@H]2C)cc1,-0.58,-1.16 (inactive),-0.986 (inactive),-3.33 (inactive),1.85 (inactive),-1.74 (inactive),1.21 (inactive),1.32 (inactive),-0.524,-0.0795,0.422 (inactive),0.74,-1.56,-3.12 (inactive),0.0942 (inactive),0.728 (inactive)
C#C[C@@H]1Oc2ccccc2S(=O)(=O)N2CCC[C@H]12,-0.768,-2.6 (inactive),-0.46 (inactive),0.515 (inactive),0.0359 (inactive),0.494 (inactive),-0.689 (inactive),-0.816 (inactive),-0.776,-0.38,-0.037 (inactive),-0.149,-0.0728,-0.61 (inactive),0.723 (inactive),0.595 (inactive)
CN(C)c1ccc(C(O)C2C=CC3C(=O)N(c4ccccc4)C(=O)C3N2Nc2ccccc2F)cc1 (centres undefined),-0.268,-1.77 (inactive),-0.234 (inactive),1.03 (inactive),0.657 (inactive),0.545 (inactive),-0.853 (inactive),-1.08 (inactive),-1.02,0.24,0.324 (inactive),0.265,-0.0341,-5.07 (inactive),-0.0191 (inactive),-0.817 (inactive)
C=CCN1C(=O)[C@]2(O[C@H](CCn3cc(CCO)nn3)[C@@H]([Si](C)(C)c3ccc(OC)cc3)[C@@H]2C)c2cc(N3CCOC3=O)ccc21,-0.0584,-0.528 (inactive),-0.368 (inactive),-0.173 (inactive),0.614 (inactive),0.817 (inactive),-0.815 (inactive),-1.18 (inactive),-0.789,-0.124,0.0616 (inactive),0.57,-2.7,-5.66 (inactive),-0.203 (inactive),-0.5 (inactive)
C=CC[C@]1(C(=O)NCc2ccccc2)N=C(c2ccc(OCCCO)cc2)O[C@H]1c1ccccc1,0.527,-0.127 (inactive),-0.223 (inactive),-0.649 (inactive),-0.193 (inactive),1.15 (inactive),0.0557 (inactive),-0.126 (inactive),-0.0458,-0.102,1.55 (inactive),0.776,-2.05,-6.34 (inactive),0.0635 (inactive),0.896 (inactive)
C/C=C\[C@@H](NCc1ccccc1Br)[C@@H](O)Cc1ccccc1,-0.391,-9.3 (active),-0.393 (inactive),-2.11 (inactive),-1.61 (inactive),-0.572 (inactive),-0.179 (inactive),-1.18 (inactive),-0.645,0.0785,-0.0971 (inactive),0.0819,-1.64,-1.47 (inactive),0.0731 (inactive),0.35 (inactive)
